SKKanGAS inh – SKKanGAS growth inhibition | S. pyogenes SKKanGAS, kanamycin growth, BacTiter-Glo, 6 h | inhibition, % at 7.5 µM | hit rate 1.3% among 300,000 | AID 1662;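 active = mean replicate score, as percent of positive control median, at least 50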;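 also: strain carries kanamycin resistance gene driven by streptokinase promoter and grows in 40 µg/ml kanamycin; loss of luminescence reflects streptokinase promoter inhibition or plain growth inhibition; 0% = median of DMSO wells and 100% = positive control at its reference dose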
tim10-1 inh – growth inhibitors of tim10-1 mutant yeast | hit rate 2.2% among 330,000 | inhibition, % at 20 µM | S. cerevisiae tim10-1 ts strain growth, BacTiter-Glo, 24 h | AID 463190;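 active = inhibition of at least 40%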;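 also: mutant grown at 25 °C; 0% = DMSO wells with yeast and 100% = wells holding no yeast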
tim23-1 inh – growth inhibitors of tim23-1 mutant yeast; inhibition, % at 20 µM; S. cerevisiae tim23-1 growth, BacTiter-Glo luminescence, 24 h; hit rate 1.3% among 330,000; AID 463212;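 active = growth inhibition of the mutant yeast at or above 50%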;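 also: temperature-sensitive mutant grown at 25 °C; plate controls were DMSO-treated mutant yeast for no effect and medium wells lacking yeast for full effect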
TIM10 inh – growth inhibitors of TIM10 yeast strain; hit rate 1.4% among 330,000; inhibition, % at 10 µM; S. cerevisiae TIM10 strain growth, BacTiter-Glo luminescence, 24 h;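 active = inhibition of 40% or more at the single tested concentration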;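 also: wild-type TIM10 isogenic control strain grown at permissive 25 °C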
NLRP3 yeast inh – NALP3 inhibition in yeast; hit rate 0.39% among 330,000; Yeast reconstituted NLRP3/ASC/caspase-1, beta-gal luminescence, 24 h; inhibition, % at 10 µM; AID 2825;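 active = inhibition of 50% or more; inactive = inhibition below 50%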;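 also: plate controls were induced DMSO wells for no effect and uninduced yeast grown without galactose for full effect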
tim10-1 confirm – confirmation of tim10-1 mutant yeast growth inhibitors; hit rate 56% among 7,400; inhibition, % at 20 µM; S. cerevisiae tim10-1 ts strain growth, BacTiter-Glo, 24 h; shares compounds with tim10-1 inh;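 active = inhibition of yeast growth at or above a set limit in either of two repeat tests at 20 µM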;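 also: tim10-1 mutant grown at permissive 25 °C to find synthetic lethal compounds; 0% = DMSO yeast wells and 100% = medium wells without yeast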
* = called active by the depositor; / = not tested or not shown. Only some compounds are listed: those with a hit (about 4.6% of all), similar ones and a draw of the others.

SMILES	SKKanGAS inh	tim10-1 inh	tim23-1 inh	TIM10 inh	NLRP3 yeast inh	tim10-1 confirm
COc1cccc(Oc2nnnn2-c2ccccc2)c1	-7.9	41.7*	33.9	21.6	-56.3	32.9*
Cc1ccc(C)c(N2CCN(C(=O)c3ccc4nc(-c5ccco5)c(-c5ccco5)nc4c3)CC2)c1	30.3	43.7*	2.3	4.6	6.5	37.0*
C/C(=N\NC(=S)NCc1ccccc1)c1ccccc1F	15.5	46.2*	39.8	30.7	-5.7	33.8*
CCCc1cc(CNC(=O)C2CCC(=O)N(Cc3ccccc3OC)C2)on1 (configuration not stated)	-2.9	18.8	7.4	-0.5	7.2	/
CN(C)C1CCN(C(=O)c2cccc(OC3CCN(S(=O)(=O)N(C)C)CC3)c2)C1 (configuration not stated)	-13.4	7.3	-1.6	-3.8	14.2	/
COc1cccc(NC(=O)CN(C)C(C)C(=O)NC(=O)NC2CCCCC2)c1 (configuration not stated)	/	9.2	25.2	4.0	12.2	/
O=c1c2ccccc2oc2cc(C#CC3(O)CCCCC3)ccc12	17.6	21.9	30.2	13.5	15.9	/
CCOC(=O)c1sc2nc3c(cc2c1N)COC(C)(CC)C3 (configuration not stated)	17.0	42.8*	30.7	34.2	8.8	27.6
O=S(=O)(c1cccs1)N1CCN(c2ccccc2Cl)CC1	0.8	22.1	38.4	22.2	37.1	/
CCN(Cc1ccccc1)S(=O)(=O)c1ccc(C(=O)N(CCCN(C)C)c2nc3cc4c(cc3s2)OCCO4)cc1	4.0	46.2*	8.0	-60.8	22.9	4.2
Cc1c(Nc2ncccc2C(=O)O)cccc1C(F)(F)F	10.6	15.0	5.8	0.1	10.2	/
COc1ccc(-c2nc(N3CCCCCC3)sc2C(=O)c2ccccc2)cc1	2.4	28.0	27.8	20.5	23.6	/
COc1ccc(C)cc1NC(=O)c1ccc(CN2CCN(c3ccccc3)CC2)cc1	9.3	46.3*	36.2	21.2	34.4	29.9
COc1cc2ccccc2cc1C(=O)N(CCN(C)C)c1nc2c(OC)ccc(OC)c2s1	18.8	46.3*	20.7	25.5	11.0	15.0
COc1ccc(Nc2nc(Cl)nc(NCCO)n2)cc1	-12.5	-1.1	6.8	15.1	4.7	/
Cc1ccc(OCCN2CCN(c3ncnc4sc(C)c(C)c34)CC2)cc1	4.7	47.1*	35.7	33.3	12.8	30.9
CCOC(=O)C1(CCCc2ccccc2)CCN(S(=O)(=O)N(C)C)CC1	1.7	1.1	32.3	-8.4	16.1	/
O=C(c1ccc(Oc2ccc([N+](=O)[O-])cc2)cc1)N1CCCCCC1	-8.0	28.9	33.7	5.0	42.4	/
COc1ccccc1OCC(=O)Nc1ccncc1	8.1	-11.9	-5.2	-1.8	-1.1	/
CN1CCCN(C(c2ccccc2)c2ccc(Cl)cc2)CC1 (configuration not stated)	3.6	49.6*	27.0	23.7	43.4	34.0*
O=C(NCc1ccco1)c1cc2ccc(O)cc2oc1=O	60.2*	54.6*	43.7	34.1	1.2	45.8*
COc1ccc(S(=O)(=O)N2CCN(C(=O)c3ccc([N+](=O)[O-])o3)CC2)cc1	6.3	50.5*	35.4	27.6	27.4	45.1*
COc1ccc(C2=CC(c3ccc(OC)c(OC)c3)NC(=S)N2)cc1 (configuration not stated)	6.4	11.8	3.7	6.6	-9.2	/
O=C(COc1ccc(Cl)cc1Cl)Nc1ccc(S(=O)(=O)NC2=NCCCCC2)cc1	-4.7	43.8*	13.4	38.7	4.1	39.2*
COc1cccc(CC2(CO)CCN(Cc3cccn3-c3cccnc3)CC2)c1	-2.4	10.0	27.1	14.4	6.0	/
SMILES	SKKanGAS inh	tim10-1 inh	tim23-1 inh	TIM10 inh	NLRP3 yeast inh	tim10-1 confirm
CCCN(CCC)CCNC(=S)Nc1ccc2nc3n(c(=O)c2c1)CCCCC3	4.5	-5.8	-8.4	-34.3	7.6	/
CCC(CO)Nc1nc2ccc(Cl)cc2c2ccccc12 (configuration not stated)	6.6	52.8*	28.6	32.1	20.7	39.4*
CCCc1cc(C(=O)NNC(=S)Nc2cccc(C)c2)cs1	-0.9	46.7*	40.7	23.6	5.1	14.6
Cc1nc(Nc2ccc(Cl)cc2Cl)sc1C(=O)Nc1ccccc1	-16.1	47.5*	28.6	15.1	38.9	31.1*
Cc1ccnc2c1ccc1cccnc12	/	42.1*	37.9	-14.9	27.9	16.8
O=C(Nc1ccc(Cl)cn1)C1C(c2ccccc2)C1(Cl)Cl (configuration not stated)	11.2	46.2*	47.3	8.9	17.2	33.6*
CCCOc1ccccc1/C=C1\SC(N2CCCCC2)=NC1=O	-2.3	42.0*	43.1	16.6	34.6	33.3*
COc1ccccc1N1CCN(C(=O)c2ccc3nc[nH]c3c2)CC1	-5.5	18.0	8.7	2.9	2.8	/
CCOC(=O)c1nn(-c2ccccc2)c(=O)c2c(N)scc12	/	51.4*	15.9	24.8	1.3	26.1
CN(C)c1ccc(C(=S)N2CCN(S(=O)(=O)c3ccccc3)CC2)cc1	-8.4	40.3*	20.9	19.2	-4.3	20.2
CC(=O)Nc1ccc(NS(=O)(=O)c2cc(-c3cnc(C4CC4)o3)ccc2C)cc1	-2.9	1.2	-0.9	0.8	-4.5	/
Cc1cccc(C2=NNC(=O)C(c3ccc(Cl)cc3)C2)c1 (configuration not stated)	8.9	59.8*	37.6	28.6	-42.0	44.5*
Oc1cccc(C=NCc2ccccc2)c1O	0.4	11.4	22.2	4.1	10.9	/
Cc1c(C(=O)Nc2ccccc2-c2ccccc2)cccc1[N+](=O)[O-]	0.1	41.9*	44.9	32.8	-0.1	29.1
COc1cc(OC)c2c(=O)cc(-c3ccccc3)oc2c1	-3.6	9.9	8.9	-17.3	33.1	/
CC(C)(C)OC(=O)C[C@@H]1C/C=C\C[C@H](CC(=O)N[C@H](CO)Cc2ccccc2)C(=O)N2CCC[C@H]2COC1=O	/	-12.5	-5.5	2.4	14.2	/
CCN(CC)C(=O)c1ccc(COc2ccccc2Cl)cc1	1.8	41.8*	6.5	20.0	22.4	29.6
COc1cccc(C(=O)Nc2ccccc2C(=O)NCC2CCCO2)c1 (configuration not stated)	-10.8	15.2	16.0	-1.4	28.7	/
COc1cc2c(cc1OC)C(C)=NCC2	2.9	11.9	7.6	1.2	-3.0	/
COc1ccc(Nc2nc(OC)nc(OC)n2)cc1	-1.7	13.7	15.5	-4.0	18.5	/
COc1ccc(OC)c(NC(=S)NCCSc2ccc(C)cc2)c1	-4.4	44.2*	42.2	32.8	28.5	13.6
CC1(C)CC(=O)C2=C(C1)N=C1c3ccccc3C(=O)C1C2c1ccc(Cl)cc1 (configuration not stated)	49.8*	44.2*	31.7	34.8	13.3	31.2*
CCOC(=O)N1CCC2(CC1)C(C#N)=C(N)Oc1n[nH]c(C)c12	1.6	3.3	3.3	-2.6	9.5	/
